Experimental data published in PubChem BioAssay (NCATS).
Records with an inconclusive call do not appear. Unmarked numbers belong to inactive results. The source made the active and inactive calls. The call rests on the fitted dose curve.

biological target: Cytochrome P450 1A2 (Homo sapiens) (UniProt P05177); experiment: p450-cyp1a2 (AID 410); conditions: recombinant CYP1A2, luciferin-ME demethylation, luminescence; series mostly up to 11.4 µM; activity change, negative = inhibition: at the top concentration;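 on activity change, negative = inhibition: -100% = full effect of reference inhibitor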
Sequence (P05177 whole entry, looked up): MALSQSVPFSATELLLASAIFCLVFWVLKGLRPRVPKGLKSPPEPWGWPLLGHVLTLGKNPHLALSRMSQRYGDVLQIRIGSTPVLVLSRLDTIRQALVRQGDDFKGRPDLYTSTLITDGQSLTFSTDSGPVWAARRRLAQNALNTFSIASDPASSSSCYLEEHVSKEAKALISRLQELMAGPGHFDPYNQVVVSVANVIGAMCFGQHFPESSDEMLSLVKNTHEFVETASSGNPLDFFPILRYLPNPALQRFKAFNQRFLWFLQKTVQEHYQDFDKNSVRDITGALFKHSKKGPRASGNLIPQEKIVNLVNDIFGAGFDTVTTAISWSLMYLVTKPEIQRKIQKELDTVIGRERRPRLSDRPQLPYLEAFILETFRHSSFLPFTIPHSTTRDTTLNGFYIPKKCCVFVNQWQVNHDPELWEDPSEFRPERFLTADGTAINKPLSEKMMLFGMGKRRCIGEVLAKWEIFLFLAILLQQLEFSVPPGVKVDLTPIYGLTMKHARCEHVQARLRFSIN
Experimental: The P450 gene superfamily is involved in metabolism and the clearance of xenobiotics. This assay used human CYP1A2 to measure the demethylation of luciferin 6' methyl ether (Luciferin-ME; Promega-Glo) to luciferin. The luciferin is then measured by luminescence after the addition of a luciferase detection regeant. Luciferin-ME concentration in the assay was equal to its Km for CYP1A2.
NCGC Assay Protocol Summary:
Two uL of enzyme and substrate mix (final concentrations: 20nM CYP1A2, 100uM Luciferin-ME, 100mM KPO4) were dispensed into a white, solid bottom 1536-well microtiter plate. 23nL of compound was transferred by a pin tool. The plate was incubated at room temperature for 10 min. Two uL of an NADPH regeneration solution (Promega supplied reagent) was dispensed and the reaction was allowed to continue for 60 min at room temperature. Then the reaction was stopped by reconstituted detection reagent. After another 20 min of incubation the plate was read on the ViewLux (Perkin Elmer) at 60 sec exposure and 2x2 binning. This protocol was carried out with Promega-Glo reagents and further information can be found at http://www.promega.com/tbs/tb325/tb325.pdf. Data were normalized to the to AC100 inhibition (57 uM furafylline).
Potency means the concentration at half of the fitted maximal effect.

Compared with `O=S(=O)(c1cnccc1N1CCN(CCO)CC1)N1CCCC1`, `O=C(NNS(=O)(=O)c1ccccc1)c1cccnc1` is higher in activity change, negative = inhibition: -8.3% [at 2.29 µM] for the first, 2.2% [at 2.29 µM] for the second.

Going from `CN[C@@H]1NC(=O)c2ccccc2N1Cc1ccc(F)cc1` to `O=C(O)c1ccc(C(=O)Nc2cccc3ccccc23)c(C(=O)O)c1`, the activity change, negative = inhibition rises from -7.6% [at 2.29 µM] to -6.2% [at 2.29 µM].

First: N#CC(CC(=O)O)=C(c1ccccc1)c1ccccc1
Second: O=C(O)[C@@H]1[C@@H](C(=O)Nc2ccccc2)[C@@H]2C=C[C@@H]1O2
The activity change, negative = inhibition of the first is higher: -14.5% [at 2.29 µM] for the first, -18.1% [at 2.29 µM] for the second.

First: O=[N+]([O-])c1ccc(S(=O)(=O)Cc2ccccc2)c2nonc12
Second: Cc1ccc(S(=O)(=O)N[C@H](CN)C(=O)O)cc1
The activity change, negative = inhibition of the first is higher: -5.3% [at 2.29 µM] for the first, -18.5% [at 2.29 µM] for the second.

First: NCC[C@H](N)C(=O)O
Second: CC(C)(N)C(=O)N[C@@H]1C(=O)N2[C@@H]1SC(C)(C)[C@H]2C(=O)O
The activity change, negative = inhibition of the first is lower: -8.9% [at 2.29 µM] for the first, 4.4% [at 2.29 µM] for the second.

Compared with `C[C@]12CC[C@H]3c4ccc(O)cc4CC[C@@H]3[C@H]1CC[C@@H]2OP(=O)(O)O`, `NC([N-]/N=C/c1ccccn1)=[S]=[Fe].O=S(=O)(O)O` is higher in activity change, negative = inhibition: -11.2% [at 2.29 µM] for the first, 15.8% [at 2.29 µM] for the second.

First: CCCn1cnc2c(SCC(=O)O)nc(N)nc21
Second: Nc1[nH]c(=O)nc2c1ncn2[C@H]1O[C@@H](CO)[C@@H](O)[C@@H]1O
The “activity change, negative = inhibition” value of the first is higher: 1.5% for the first, -0.6% for the second.

Compared with `CN(C)CCNc1nc2c(c(=O)n(C)c(=O)n2C)n1C`, `Cn1c(=O)c2c(nc(N/N=C\c3ccccc3C(=O)O)n2C)n(C)c1=O` is higher in “activity change, negative = inhibition” value: -7.7% for the first, 5.8% for the second.

First: c1ccc(CNCCN2CCNCC2)nc1
Second: C[C@H]1CC(C)(C)C[C@@](OCCN2CCCCC2)(c2ccccc2)C1
The “activity change, negative = inhibition” value of the first is higher: 2% for the first, 0.2% for the second.

Going from `C[C@H]1[C@H](C)OC(=O)C[C@H](O)C[C@H](O)C[C@H](O)CC[C@H](O)[C@H](O)CC(=O)C[C@H](O)[C@H](C(=O)O)[C@H](O)C[C@H](O[C@@H]2O[C@@H](C)[C@H](O)[C@@H](N)[C@@H]2O)C=CC=CC=CC=CCCC=CC=C[C@@](C)(O)[C@H]1O` to `COc1cc(NCCC(=O)O)c2ncccc2c1`, the “activity change, negative = inhibition” value falls from 12.4% to -18.1%.

Going from `Cc1ncc(CSC(=N)N)n1Cc1ccccc1` to `O=C(O)c1ccc(S(=O)(=O)N=Nc2c(O)[nH]c3ccccc23)cc1`, the “activity change, negative = inhibition” value falls from -2.1% to -11.7%.

First: CCON=C1C(C)(C)C(C)(C)C(C)(C)C1(C)C
Second: CC(C)C(O)(C(C)C)C(C)C
The “activity change, negative = inhibition” value of the first is lower: -12% for the first, -8.7% for the second.

First: CN(C)CCNS(=O)(=O)N(C)C
Second: CS[C@@H](CC(=O)O)C(=O)O
The “activity change, negative = inhibition” value of the first is lower: -3% for the first, 6.1% for the second.

`CC#C[C@@]1(O)CC[C@@H]2[C@@H]3CCC4=CC(=O)CCC4=C3[C@@H](c3ccc(N(C)C)cc3)C[C@]21C` was tested, and the Potency was 15.8 µM (active).
In the case of `CN(CCc1ccccn1)c1ccc2c(c1)Cc1ccccc1-2`, the Potency is reported as 0.631 µM (active).
For `N#CCCn1c(=O)c(-c2cccc(C#N)c2)nc2cnc(Oc3ccccc3)nc21`, the Potency was 20 µM (active).
In the case of `Sc1ccc2ccccc2c1CNCc1ccccc1`, the Potency is reported as 1.26 µM (active).
With `Clc1ccc2c(N3CCC(CCC4CCN(c5ncnc6cc(Cl)ccc56)CC4)CC3)ncnc2c1` the Potency was 3.16 µM (active).
For `Nc1nc(SCc2ccccc2[N+](=O)[O-])c2[nH]cnc2n1`, the Potency was 5.01 µM (active).
With `Clc1ccc(CN2CCCN(Cc3ccc(Cl)cc3)C2c2cc3ccccc3c3ccccc23)cc1` the Potency was 0.794 µM (active).
In the case of `c1ccc2c(c1)-c1ccccc1C2N1CC2CCC(CC2)C1`, the Potency is reported as 0.501 µM (active).
`CC(=O)CC(=O)Nc1ccc2ccccc2c1` was tested, and the Potency was 2 µM (active).
In the case of `NC(=S)SCCC(=O)O`, the Potency is reported as 1.58 µM (active).
With `COc1ccc2cc1Oc1ccc(cc1)C[C@H]1c3cc(c(OC)cc3CCN1C)Oc1c(OC)c(OC)cc3c1[C@@H](C2)N(C)CC3` the Potency was “inactive”.

Going from `Nc1nc(Cl)nc2c1ncn2[C@@H]1O[C@@H](COP(=O)(O)OP(=O)(O)OP(=O)(O)O)[C@@H](O)[C@H]1O` to `CNc1ncnc2c1ncn2[C@H]1C[C@@H](OP(=O)(O)O)[C@H](COP(=O)(O)O)O1`, the “activity change, negative = inhibition” value falls from -0.5% [at 57 µM] to -14.7% [at 57 µM].

With `N#Cc1ccc(CN2CC3(CCN(C(=O)c4cc(C(F)(F)F)cc(C(F)(F)F)c4)CC3)C2)cc1` the “activity change, negative = inhibition” value was -2.9% [at 57 µM].
